Nrf2 inh: Nrf2 qHTS screen for inhibitors | A549 ARE-Fluc reporter, luciferase luminescence, 18-24 h | Potency, µM (doses to about 46 µM), actives largely listed as inhibitors | actives 2.1% (n = 360,000) | AID 504444, 2011; note: nearly all actives have a fitted effect of over 60% in size
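Two sequential reads on A549 ARE_Fluc cells exposed to compound for 18-24 h: a CellTiter-Fluor fluorescence read for viability, then a luciferase luminescence read for Nrf2/ARE activity.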
A549 tox: Nrf2 qHTS screen for inhibitors: counterscreen for cytotoxicity; actives 0.16% (n = 390,000); Potency, µM (highest dose often 46 µM), actives largely listed as inhibitors; A549 ARE-Fluc cells, CellTiter-Fluor viability, 18-24 h
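Cytotoxicity counterscreen: CellTiter-Fluor fluorescence was measured in A549 ARE_Fluc cells after 18-24 h of compound exposure in a concentration series. The subsequent BugLite luminescent read reports ARE-luciferase activity.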
Epigenetic reg: Quantitative High-Throughput Screen for Regulators of Epigenetic Control; murine LDR cells, GFP reporter derepression, 30 h; Potency, µM (highest dose often 53.9 µM), hits mostly activators; AID 1865, 2009; actives 0.2% (n = 280,000); note: nearly all actives have a fitted effect of over 60% in size
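Derepression of a silenced CMV-GFP reporter in murine LDR cells is scored by enumerating GFP-positive cells with a laser-scanning microplate cytometer after 30 hours of treatment at 37 C.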
PINK1 expr mod: A Quantitative High throughput Screen to Identify Chemical Modulators of PINK1 Expression. AID 624263, 2012. PINK1 immunofluorescence, high-content cytometry, 24 h. Potency, µM (top dose mostly 76.6 µM), actives largely listed as activators. actives 0.2% (n = 410,000); active = well fitted activation curve with a large enough effect; inconclusive = small, poorly fitted or top-dose-only effect; cell line not stated here; note: nearly all actives have a fitted effect of over 65% in size
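Stable cell line, 250 cells/well, 12 h attachment; compounds pinned at 5 concentrations, 24 h; CCCP control. Fixed with nuclear dye, primary antibodies 12 h at 10 degrees C, secondary plus cell stain; laser-scanning cytometer read.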
Nrf2 ARE act: qHTS of Nrf2 Activators | actives 0.31% (n = 410,000) | AREc32 ARE-luciferase reporter (MCF7-derived line), luminescence, 24 h | Potency, µM (doses to about 46.1 µM), hits mostly activators; note: nearly all actives have a fitted effect of over 65% in size
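AREc32 cells carrying an ARE-driven firefly luciferase reporter were seeded at 1000 cells/well in OPTI-MEM with 5% FBS, then exposed to compound for 24 hr at 37 deg C. Luminescence was read with Steady-Glo after 30 min at RT.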
Numbers stand for hits; 0 = inactive; ? = inconclusive; - = no result shown; [ ] = remark or other dose. A selection: hits, their analogues and other compounds. The true share with any hit is near 2.4%. Unless noted, calls come from the whole dose curve; as a rule, active = well fitted curve in the direction sought with a large enough effect; inconclusive = small, poorly fitted or top-dose-only effect, or another doubt; inactive = no such curve, though single readings can be large; an effect the other way counts as inactive or inconclusive.

SMILES | Nrf2 inh | A549 tox | Epigenetic reg | PINK1 expr mod | Nrf2 ARE act
O=C(C1CCN(S(=O)(=O)c2ccc(Br)s2)CC1)N1CCN(c2cccc(C(F)(F)F)c2)CC1 | 2.9µM | 0 | 0 | 0 | 0
O=C(/C=C/c1ccccc1)c1c(O)n(CCc2ccccc2)c(=O)[nH]c1=O | 0 | ? | 0 | 0 | 8.91µM
Cc1nn2c(=O)cc(N3CCNCC3)nc2s1 | 0 | 0 | - | - | -
CC1(C)Cc2c(c(N3CCOCC3)nc3sc4c(NCc5ccccc5)nnnc4c23)CS1 | 2.6µM | 0 | 0 | ? | 0
Nc1c(C(=O)NCc2ccco2)c2nc3ccccc3nc2n1Cc1ccccc1 | 0 | ? | ? | 0 | 0
CCCCC1(CCCC)C(=O)NC(=Nc2cccc(C)c2)NC1=O | ? | ? | 0 | 15.8µM | 0
O=c1onc(-c2cccnc2)n1-c1ccccc1F | 0 | ? | 0 | 0 | 0
CC(=O)Nc1c2sscc-2n(C)c1=O | - | - | 0 | - | -
O=c1oc2ccccc2c(O)c1Cc1c(O)c2ccccc2oc1=O | - | - | 0 | - | -
O=c1[nH]c(O)c(/C=C2\C=Nc3ccc(OCc4ccccc4)cc32)c(=O)[nH]1 | 0 | 0 | - | 32µM | 0
C[C@@H]1O[C@@H](O[C@H]2C[C@@H](O)[C@]3(CO)[C@H]4[C@H](O)C[C@]5(C)[C@@H](C6COC(=O)C6)CC[C@]5(O)[C@@H]4CC[C@]3(O)C2)[C@H](O)[C@H](O)[C@H]1O (stereo partly drawn) | 0.411µM | ? | 0 | 0 | 0
O=Nc1c(O)c2ccccc2c2ccccc12 | 23.1µM | ? | - | 0 | 0
COC(=O)Cn1cc(/C=C2\C(=O)NC(=O)N(c3ccc(OC)cc3)C2=O)c2ccccc21 | 0 | 0 | - | 35.5µM | 0
CC(C)C[C@H]1C(=O)N2CCC[C@H]2[C@]2(O)O[C@](NC(=O)[C@@H]3C=C4c5cccc6[nH]c(Br)c(c56)CC4N(C)C3)(C(C)C)C(=O)N12 (stereo partly drawn) | ? | 0 | 0 | 0 | 0
COC(=O)C1=C(c2ccc(OCc3ccccc3)cc2)C[C@@H]2CC[C@H]1N2C(=O)NC1CCN(Cc2ccccc2)CC1 | 20.6µM | 20.6µM | - | 0 | 0
Fc1ccc(C[n+]2c(-c3ccccc3)cc(-c3ccccc3)cc2-c2ccccc2)cc1 | 18µM | ? | - | ? | 0
C[C@@H]1C[C@H]2OC(=O)C3(CO3)[C@H]2[C@H](O)[C@]2(C)C(=O)C3OC3[C@@H]12 (stereo partly drawn) | - | - | 0 | - | -
Cc1ccccc1C(=O)Nc1sc2c(c1C(=O)O)CCC(C(C)(C)C)C2 (stereo not drawn) | 3.7µM | 0 | 0 | 0 | 0
CCOC(=O)C1CCCN(c2ccc([N+](=O)[O-])c3nonc23)C1 (stereo not drawn) | 0 | 18µM | ? | ? | 0
COc1ccc(N2C(=O)NC(=O)/C(=C\c3cn(C)c4ccccc34)C2=O)cc1 | 0 | 0 | - | 0 | 0
O=C1/C(=C\c2ccccc2)C[C@@]2(O)[C@H]3Cc4ccc(O)c5c4[C@@]2(CCN3CC2CC2)[C@H]1O5 | - | - | 0 | - | -
COC(=O)C1=C(c2cccc(OCc3ccccc3)c2)C[C@@H]2CC[C@H]1N2C(=O)NCc1cccc(OC)c1 | ? | 0 | - | 0 | 0
COC(=O)C1=C(c2ccc3ccccc3c2)C[C@@H]2CC[C@H]1N2C(=O)NCc1ccc(C(F)(F)F)cc1 | 23.1µM | 0 | - | 0 | 0
CC(C)CC1C(=O)N2CCC[C@H]2[C@]2(O)O[C@](NC(=O)[C@@H]3C=C4c5cccc6[nH]c(Br)c(c56)C[C@H]4N(C)C3)(C(C)C)C(=O)N12 (stereo partly drawn) | 16.4µM | 0 | - | 0 | -
Oc1c(Cl)c(Cl)c(Cl)c(Cl)c1Cl | 23µM | 0 | 0 | ? | 0
SMILES | Nrf2 inh | A549 tox | Epigenetic reg | PINK1 expr mod | Nrf2 ARE act
CCc1cccc(NC(=O)c2ccc(NC(=O)N3CCSc4ncccc43)cc2)c1 | ? | 0 | 0 | 0 | 0
COc1ccc(NC(=O)CCn2cnc3onc(-c4ccc(F)cc4)c3c2=O)cc1OC | 23.1µM | 0 | 0 | 0 | 0
CC(Sc1ncnc2sccc12)C(=O)Nc1ccc(S(=O)(=O)N2CCOCC2)cc1 (stereo not drawn) | ? | 0 | - | 0 | 0
CCCCn1c(O)c(C(CC)=Nc2ccc(OC)cc2OC)c(=O)[nH]c1=O | ? | 0 | 0 | 0 | 0
Cc1c(P(=S)(c2ccccc2)c2ccccc2)[n+]2ccccc2n1CCCc1ccccc1 | ? | 0 | - | - | -
Cc1cc(/C=C/c2ccnc3ccccc23)ccc1N(CCCl)CCCl | - | - | - | 0 | -
COC(=O)C1=C(c2ccc(F)cc2F)C[C@@H]2CC[C@H]1N2C(=O)NC1CCCCC1 | 0 | 0 | - | 0 | 0
COC(=O)C1=C(c2ccc(OC(F)(F)F)cc2)C[C@@H]2CC[C@H]1N2C(=O)NCCOc1ccc(OC)cc1 | 23.1µM | 0 | - | 0 | 0
Cc1c(C(=O)NCCC2=CCCCC2)oc2ccc(S(=O)(=O)N3CCC4(CC3)OCCO4)cc12 | 7.31µM | 0 | 0 | 0 | 0
CCCCn1c(O)c(C(CC)=Nc2ccc(OCC)cc2)c(=O)[nH]c1=O | 13µM | 0 | 0 | 0 | 0
C=C1C(=O)O[C@@H]2C[C@@H](C)[C@@H]3C=CC(=O)[C@@]3(C)[C@@H](OC(C)=O)[C@H]12 | 4.1µM | 9.2µM | 0 | 0 | 0
CC[C@@]1(O)C(=O)OCc2c1cc1n(c2=O)Cc2cc3c(NC(=O)CN)cccc3nc2-1 | 2.6µM | 0 | 0 | 0 | 0
CCN(CC)S(=O)(=O)c1ccc(NN=C(C#N)C#N)cc1 | 0 | ? | 0 | 0 | 0
CC1=C(O)C(=O)C=C2C1=CC=C1[C@]2(C)CC[C@@]2(C)C3C[C@](C)(C(=O)O)CC[C@@]3(C)CC[C@@]12C (stereo partly drawn) | - | - | 0 | - | -
C[C@@H]1Cc2c(Cl)cc(C(=O)N[C@@H](Cc3ccccc3)C(=O)O)c(O)c2C(=O)O1 | - | - | 0 | - | -
COC(=O)C1=C(c2ccc(-c3ccccc3)c(F)c2)C[C@@H]2CC[C@H]1N2C(=O)NCCNC(C)=O | 0 | 0 | - | 0 | 0
c1ccc2sc(C3(NCC4CC4)CCCCC3)cc2c1 | - | - | 0 | - | -
Cc1c(C(=O)N2CCC3(CC2)OCCO3)oc2ccc(S(=O)(=O)N3CCOCC3)cc12 | 0 | 0 | 0 | 0 | 0
CCC1(OC(=O)CN)C(=O)OCc2c1cc1n(c2=O)Cc2cc3ccccc3nc2-1 (stereo not drawn) | 0.58µM | ? | 0 | 0 | 0
COc1ccc2c(c1)c(CC(=O)Nc1c(C)cccc1C)c(C)n2C(=O)c1ccc(Cl)cc1 | 23µM | 0 | 0 | 0 | 0
C=C/C(=C/C(=O)C[C@H](C)C[C@@H](C)CC[C@H](O)[C@H](C)C(=O)C[C@@H](O)[C@H](C)[C@@H](C)OC(=O)C[C@@H](O)C1=C(C)C(=O)OC1=O)CC | - | - | 0[10.1 µM] | - | -
COC(=O)C1=C(c2ccc(-c3ccccc3)c(F)c2)C[C@@H]2CC[C@H]1N2C(=O)NCCOc1ccc(OC)cc1 | 16.4µM | 0 | - | 0 | 0
COC(=O)C1=C(c2ccc(-c3ccccc3)c(F)c2)C[C@@H]2CC[C@H]1N2C(=O)NC1CCCCC1 | 18.4µM | ? | - | 0 | 0
C=C1C(=O)O[C@@H]2C[C@@H](C)[C@@H]3C=CC(=O)[C@@]3(C)[C@@H](O)[C@H]12 | 3.7µM | 9.2µM | 0 | 0 | 0
COc1ccc(C=C(C(=O)O)c2ccc(OC)cc2)cc1 | ? | 0 | - | 0 | 0
CN(C)C1C(=O)C(C(N)=O)C(=O)C2(O)C(=O)C3C(=O)c4c(O)cccc4C(C)(O)C3C(O)C12 (stereo not drawn) | - | - | 0 | - | -

Bioassay records: PubChem, National Center for Advancing Translational Sciences (NCATS)
